The whole screen tested about 16,000 compounds, of which about 2,600 (16%) were called active. Another 20% or so got no clear call; they are omitted. Calls come from the whole dose curve; as a rule, active = well fitted curve in the direction sought with a large enough effect; inconclusive = small, poorly fitted or top-dose-only effect, or effect the other way; inactive = no such curve, though single readings can be large or run the other way. Only a sample is shown.

As usually defined, the AC50 is the concentration giving half of the maximal activity seen.
% is set by controls: 0 for no effect and ±100 for the full control effect.

For the test, the target named is Cytochrome P450 2D6 (Homo sapiens) (UniProt P10635). Description: Cytochrome panel assay with activity outcomes. The conditions noted are these: recombinant CYP, pro-luciferin dealkylation, luminescence, p450-cyp2d6; series mostly up to 57.1 µM.
Sequence of Cytochrome P450 2D6 (Homo sapiens) (P10635 whole entry, looked up): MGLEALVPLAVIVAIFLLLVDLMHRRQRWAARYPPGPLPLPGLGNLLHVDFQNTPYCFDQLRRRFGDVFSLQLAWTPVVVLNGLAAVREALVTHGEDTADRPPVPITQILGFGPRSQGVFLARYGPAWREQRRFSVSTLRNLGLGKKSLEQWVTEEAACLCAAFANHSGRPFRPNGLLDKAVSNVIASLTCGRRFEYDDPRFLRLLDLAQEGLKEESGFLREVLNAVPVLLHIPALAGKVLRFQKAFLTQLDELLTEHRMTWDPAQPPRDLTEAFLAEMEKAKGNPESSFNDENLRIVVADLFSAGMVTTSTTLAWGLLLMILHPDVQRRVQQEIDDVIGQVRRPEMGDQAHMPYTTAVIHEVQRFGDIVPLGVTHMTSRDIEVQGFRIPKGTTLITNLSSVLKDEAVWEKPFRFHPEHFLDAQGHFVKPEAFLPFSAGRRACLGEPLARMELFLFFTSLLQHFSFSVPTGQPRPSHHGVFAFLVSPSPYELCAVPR
As for `Cc1c(C)c2c(C)[nH]nc2oc1=O`, the AC50 entry was “inactive”.
Same read-out and setting: next, `O=C(Nc1ccccc1C(=O)NCC1CCCO1)c1ccc(Cl)cc1Cl` (stereo not drawn): “inactive”; `Cc1noc(NS(=O)(=O)c2ccc(NC(=O)CC34CC5CC(CC(Br)(C5)C3)C4)cc2)c1C`: “inactive”; `CC[N+](CC)(CC)CCOc1cccc(OCC[N+](CC)(CC)CC)c1OCC[N+](CC)(CC)CC`: “inactive”.
Same read-out and setting: next, `CCc1nnc2sc(-c3ccc(NC(=O)c4ccco4)cc3)nn12`: “inactive”.
On the same count and under the same terms, next, `CCCn1nnc(NC(=O)Cc2ccccc2)n1`: “inactive”.
As for `CC(=O)N[C@@H]1CONC1=O`, the activity, negative = inhibition is 18.4% [at 11.4 µM] (inactive).
On to `COc1cc(C(=O)OCC(=O)Nc2cc(C)on2)cc(OC)c1OC`, for which the AC50 entry was “inactive”.
Same read-out and setting: next, `CN(C)CCCNC(=O)CCc1nc2ccccc2c(=O)[nH]1`: “inactive”; `COc1ccc(C2CC(C(F)(F)F)n3nc(C(=O)N(C)Cc4cn(C)nc4C)c(Cl)c3N2)cc1` (stereo not drawn): “inactive”.
Turning to `CC1=C(C)/C(=N\OC(=O)/C=C/c2ccccc2)C=CC1=O`, the AC50 entry was “inactive”.
Still for that read-out and setting: next, `COc1cccc(Cn2c(=O)c(-c3cccs3)nc3cnc(N4CCN(C)CC4)nc32)c1`: “inactive”.
Consider `CCCNC(=O)OC[C@H]1O[C@@H](CCO/N=C2/[C@H]3O[C@@H]3[C@@H](O)[C@H]3[C@H]2CCn2c(=O)n(-c4ccccc4)c(=O)n23)C=C[C@@H]1Oc1ccc(OC)cc1`, for which the activity, negative = inhibition is 10.6% [at 11.4 µM] (inactive).
On to `Nc1ncnc2c([C@@H]3O[C@@H](CO)[C@H](O)[C@@H]3O)nsc12`, for which the activity, negative = inhibition was -0.815% [at 11.4 µM] (inactive).
Still for that read-out and setting: next, `COc1ccc2c(=O)cc(-c3ccncc3)oc2c1OC`: 12.2% [at 11.4 µM] (inactive).
Consider `Cn1c(=O)n(C)c2cc(/C=N/n3cnnc3)ccc21`, for which the AC50 result is “inactive”.
Take `C[C@@H]1Oc2ccc(C(=O)C[C@@H](C(=O)O)c3ccc4c(c3)OCO4)cc2O1`: the activity, negative = inhibition is -15.2% [at 11.4 µM] (inactive).
In the case of `CCOc1cc(/C=C2\CCC/C(=C\c3cc(Cl)c(O)c(OCC)c3)C2=O)cc(Cl)c1O`, the AC50 result was “inactive”.
On the same count and under the same terms, next, `COc1ccc(CCNC(=O)C2CCN(S(=O)(=O)c3cccc4nsnc34)CC2)cc1OC`: “inactive”.
On the same count and under the same terms, next, `O=C(Nc1ccccc1N1CCOCC1)c1cnccn1`: “inactive”; `c1ccc(-c2csc(Nc3nc(N4CCOCC4)nc(N4CCOCC4)n3)n2)cc1`: “inactive”.
With `Nc1nc(SCc2ccccc2Cl)cc(C(=O)O)n1`, the activity, negative = inhibition is 4.28% [at 11.4 µM] (inactive).
As to `CC(=O)Nc1nonc1NC(=O)c1ccc(C(C)(C)C)cc1`, the half-maximal activity concentration (AC50) is 10 µM (active).
On the same count and under the same terms, next, `Cc1cnc(CNc2cc(-c3ccccc3Cl)ncn2)cn1`: “inactive”; `C=C(CC1([C@@H](NP(=O)(c2ccccc2)c2ccccc2)[C@H]2C[C@@H]2CCN(C(=O)OCC)S(=O)(=O)c2ccc(C)cc2)CC1)c1ccccc1`: “inactive”.
Same read-out and setting: next, `N#Cc1cccc(-c2nc(NCCN3CCOCC3)c3ccccc3n2)c1`: 7.94 µM (active); `CNC[C@H](O)[C@H](O)[C@H](O)[C@H](O)CO`: “inactive”.
Still for that read-out and setting: next, `C(=N\Nc1nc(Nc2ccccc2)nc(N2CCOCC2)n1)/c1c[nH]c2ccccc12`: “inactive”; `Cc1cc(C)c(S(C)(=O)=O)c(Oc2ccc(C(C)(C)C)cc2)n1`: “inactive”; `CC(C)(C)C1CCC(OCC(O)CN2CCN(c3ccccc3)CC2)CC1` (stereo not drawn): 6.31 µM (active).
As for `C/C=C1\C(=O)C[C@@H]2[C@@H]3CCC4=CC(=O)CC[C@@]4(C)[C@H]3CC[C@@]12C`, the AC50 result is “inactive”.
Still for that read-out and setting: next, `COc1cc(OC)c2cc(-c3ccncc3)cnc2c1`: “inactive”; `CC[C@H](NC(=O)c1c(C)c(-c2ccccc2)nc2ccccc12)c1ccccc1`: “inactive”.
Turning to `CSc1nc(C)c(CCOC(=O)c2ccccc2)c(=O)[nH]1`, the AC50 result was “inactive”.
Still for that read-out and setting: next, `N[C@H](C(=O)O)C1[C@H](C(=O)O)[C@H]1C(=O)O` (stereo partly drawn): 7.94 µM (active).
The same measure, in the same setting: next, `CC12c3ccccc3C(c3ccccc31)C1C(=O)N(Cc3cccnc3)C(=O)C12` (stereo not drawn): “inactive”; `CN1CCN(c2ncc3nc(CCc4ccccc4)c(=O)n(Cc4ccc(F)cc4)c3n2)CC1`: “inactive”.
On the same count and under the same terms, next, `COc1cc([C@H](O)C(=O)O)ccc1O`: “inactive”.
For the compound `O=S(=O)(O)c1cc(O)c2c(N=Cc3ccccc3O)cc(S(=O)(=O)O)cc2c1`, the activity, negative = inhibition is -8.82% [at 11.4 µM] (inactive).
In the case of `CCOC(=O)N1CCN(c2c(-c3ccccc3)c3cc(Cl)ccc3[nH]c2=O)CC1`, the concentration at half-maximal activity (AC50) was 0.355 µM (active).
For the compound `COc1cc(CNCCc2c[nH]c3ccccc23)ccc1OCc1ccccc1F`, the concentration at half-maximal activity (AC50) is 3.98 µM (active).
On the same count and under the same terms, next, `NC(N)=NCc1cccc(I)c1`: 15.8 µM (active).
As for `CC(=O)NCCNc1ccnc(-c2ccccc2C)n1`, the AC50 entry was “inactive”.
On the same count and under the same terms, next, `CCCn1nc(Oc2nc(NCC)nc(NC(C)C)n2)ccc1=O`: “inactive”; `CN(C(=O)CC(NC(=O)c1ccccc1)(c1ccccc1)c1ccccc1)c1ccccc1`: “inactive”.
In the case of `CCN(CC)c1ccc(C(=O)OCc2cc(=O)oc3cc(O)ccc23)cc1`, the AC50 entry is “inactive”.
Same read-out and setting: next, `Cc1ccc(S(=O)(=O)Nc2ccc(=O)n(Cc3ccc(Cl)c(Cl)c3)c2)cc1`: 3.98 µM (active).
For the compound `O=[N+]([O-])c1nccn1C[C@H](O)CN1CCCCC1`, the activity, negative = inhibition is 9.02% [at 11.4 µM] (inactive).
Turning to `COc1ccc2c(c1)CCC1C2CC[C@]2(C)[C@H](NCCCCCCN3C(=O)C=CC3=O)CC[C@@H]12` (stereo partly drawn), the AC50 result is “inactive”.
On to `CNc1nc(-c2ccc(N(C)C)cc2)nc2ccccc12`, for which the AC50 was 12.6 µM (active).
The same measure, in the same setting: next, `O=C(c1ccco1)N1CCC2(CC1)CN(c1ccccc1)C2`: “inactive”.
On the same count and under the same terms, next, `Nc1ccccc1C#Cc1ccccc1`: “inactive”.
Same read-out and setting: next, `Cn1c(=O)c(-c2ccccc2)nc2cncnc21`: “inactive”; `O=S(=O)(/N=C(/Nc1ccccn1)c1ccccc1)c1ccc(Cl)cc1`: “inactive”.
As to `O=[N+]([O-])C(/C=C(\Cl)[N+](=O)[O-])=C1N(Cc2ccc(Cl)nc2)CCN1Cc1ccc(Cl)nc1`, the concentration at half-maximal activity (AC50) was 15.8 µM (active).
Same read-out and setting: next, `CCOc1cc(/C=C2/C(=O)N(c3ccccc3)N=C2C)ccc1OC(=O)c1ccco1`: “inactive”; `Cc1ccc(NC(=S)c2nc3ccccc3s2)cc1`: “inactive”.
On the same count and under the same terms, next, `CN1CCN(c2ncc3ncc(=O)n(Cc4ccc(F)cc4)c3n2)CC1`: “inactive”; `CC(NC(=O)CN1CCCC1)C12CC3CC(CC(C3)C1)C2` (stereo not drawn): “inactive”.
Still for that read-out and setting: next, `N#Cc1ccccc1NC(=O)Nc1cccs1`: “inactive”; `NC(=O)c1ccc(C2SCC(=O)N2Cc2ccccc2)cc1` (stereo not drawn): “inactive”; `Cc1noc(C)c1-c1cc(Nc2ccccc2)ncn1`: “inactive”.
Consider `Cc1ccc(C)n1CCN1CCN(CC(=O)Nc2cc(C(F)(F)F)ccc2Cl)CC1`, for which the AC50 is 11.2 µM (active).
In the case of `Cc1cc(C)cc(N2C(=O)CC(Sc3nnnn3-c3ccccc3)C2=O)c1` (stereo not drawn), the AC50 entry is “inactive”.
As to `COc1ccc(Cc2nnc(NC(=O)CSc3ccc(C)cc3)s2)cc1OC`, the AC50 entry is “inactive”.
The same measure, in the same setting: next, `COc1cc(CNn2nnnc2N)ccc1OCc1c(Cl)cccc1Cl`: “inactive”; `Cc1nn(CC(=O)NCc2ccccc2)c(C)c1[N+](=O)[O-]`: “inactive”.
Still for that read-out and setting: next, `O=C(NCCc1cccs1)C1CC(c2c(Cl)cccc2Cl)=NO1` (stereo not drawn): 5.01 µM (active).
Regarding `Cc1ccc(C(=O)Nc2ccc3nccnc3c2)cc1`, the AC50 result was “inactive”.
The same measure, in the same setting: next, `NNC(=O)CNC(c1ccccc1)c1cc(Br)ccc1NC(=O)c1ccccc1Br` (stereo not drawn): 7.94 µM (active).
On the same count and under the same terms, next, `CCNc1ncc2nc(-c3cc(F)cc(F)c3)c(=O)n(C[C@H]3CCCO3)c2n1`: 0.158 µM (active); `COc1ccc(OC)c(NC(=O)CSCc2cnn(-c3ccccc3)c2-n2cccc2)c1`: “inactive”; `COc1ccc(-c2nnc(-c3cccnc3)o2)cc1`: “inactive”.
Turning to `CCNc1nc(NCC)nc(N(C)N)n1`, the AC50 result is “inactive”.
Still for that read-out and setting: next, `FC(F)(F)c1nnc(-c2ccccc2)nc1Sc1ccccc1`: “inactive”; `CC(=O)Nc1ccc([N+](=O)[O-])cn1`: “inactive”; `CCOC(=O)c1cc(-c2ccccc2)sc1NC(=O)c1ccc(OC)cc1`: “inactive”.
`C[C@@]12CCC(=O)C=C1CC[C@@H]1[C@@H]2[C@H](O)C[C@]2(C)[C@@H]1CC[C@]2(O)C(=O)COC(=O)CCC(=O)O`: the AC50 result is “inactive”.
On the same count and under the same terms, next, `CCC(=O)Nc1ccccc1C(=O)OCC(=O)c1ccccc1`: “inactive”.
Turning to `COc1ccc(-c2nc3cnc(OC)nc3n(CCc3ccccc3)c2=O)cc1`, the AC50 result is “inactive”.
Turning to `CC(C)(C)c1ccc(C(=O)NCc2ccc(Cl)cc2)cc1`, the AC50 entry is “inactive”.
Still for that read-out and setting: next, `CCc1ccc(N2C(=O)/C(=C/c3cccs3)N(CC(=O)OC)C2=S)cc1`: 0.794 µM (active).
The same measure, in the same setting: next, `CCOC(=O)c1cnn(-c2ccccc2)c1-n1cccc1C(=O)C(=O)Nc1ccccc1C(F)(F)F`: “inactive”; `COc1ccc(N=Cc2ccc(CNS(=O)(=O)c3ccc(Cl)cc3)o2)cc1`: “inactive”.
The same measure, in the same setting: next, `COc1ccc2[nH]c(=O)c(CN(CCO)C(=O)c3cccs3)cc2c1`: “inactive”; `COc1ccc(NC(=O)N2CC3(CCN(S(C)(=O)=O)CC3)C2)cc1`: “inactive”.
On to `COc1ccc(NC(=O)N2CCCC3(CCN(C(=O)c4cccn4C)CC3)C2)cc1`, for which the AC50 result is “inactive”.
Same read-out and setting: next, `COC(=O)c1cc(NC(=O)CC2NC3CCCCC3NC2=O)cc(C(=O)OC)c1` (stereo not drawn): “inactive”; `COc1ccccc1NC(=O)c1sc2ncn(Cc3ccccc3C)c(=O)c2c1C`: “inactive”.
As to `CC[C@@H](c1ccccc1)n1c(=O)n2n(c1=O)[C@H]1[C@H](O)[C@H]3O[C@@H]3/C(=N/OC/C=C(\C)CCC=C(C)C)[C@@H]1CC2`, the activity, negative = inhibition was 3.1% [at 11.4 µM] (inactive).
In the case of `CCOc1cc(CC(=O)N[C@@H](CC(C)C)c2ccccc2N2CCCCC2)ccc1C(=O)O`, the AC50 result is “inactive”.
Still for that read-out and setting: next, `CC1=N/C(=C\c2ccc([N+](=O)[O-])cc2)C(=O)N1c1ccc(Br)c(C)c1`: “inactive”.
Still for that read-out and setting: next, `c1nc(N2CCNCC2)c2cc(-c3ccc4c(c3)OCO4)ccc2n1`: 2.51 µM (active); `CCCn1nc(Oc2nc(NCC)nc(NCC)n2)ccc1=O`: “inactive”; `C/C(=N\NC(=O)CSCc1ccc(Cl)cc1)c1ccc2c(c1)OCCO2`: 0.562 µM (active).
Consider `CN1CCN(c2ncc3nc(-c4ccc(Cl)cc4)c(=O)n(CCC#N)c3n2)CC1`, for which the AC50 result was “inactive”.
Same read-out and setting: next, `COc1cc(C)ccc1OCCCOc1ccccc1Br`: “inactive”.
In the case of `CC(C)=CCC/C(C)=C/CO/N=C1/C[C@@H](O)[C@@H](O)[C@@H]2[C@@H]3C(=O)N(Cc4ccccc4)C(=O)[C@H]3CC[C@@H]12`, the activity, negative = inhibition was 15% [at 11.4 µM] (inactive).
On to `COc1ccccc1CNc1ncncc1-c1cccc(C#N)c1`, for which the AC50 was 15.8 µM (active).
Take `Cc1nc2cncnc2n(Cc2ccccc2)c1=O`: the AC50 entry is “inactive”.
On the same count and under the same terms, next, `CCOC(=O)C1=C(C)Nc2ncnn2C1c1cccnc1` (stereo not drawn): “inactive”.
Still for that read-out and setting: next, `CC(C)NC(=O)N1CCC2(CC1)CCN(C(=O)c1cc(C(F)(F)F)cc(C(F)(F)F)c1)CC2`: “inactive”.
On the same count and under the same terms, next, `Cc1c(OC(=O)c2ccc([N+](=O)[O-])cc2)c2c(c[n+]1C)COC(C)(C)OC2`: “inactive”.

(Values after PubChem BioAssay AID1851 (National Center for Advancing Translational Sciences (NCATS), 2009).)
